Reference: PubChem BioAssay (Tox21)
Records with an inconclusive call do not appear. A call without a number means that no potency is given here. Calls of active or inactive are those of the source. Unless noted, calls follow the shape of the dose curve; as a rule, active = well fitted curve in the direction sought with a large enough effect in the repeat runs; inconclusive = weak or mixed curves; inactive = no such curve, though single readings can be large; an effect the other way counts as inactive or inconclusive.

How the values were obtained:
[1] = qHTS assay to identify small molecule agonists of the androgen receptor (AR) signaling pathway in the presence of an antagonist - cell viability counter screen (AID 1259379);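 also: MDA-kb2 human breast cancer cells carrying an MMTV luciferase reporter; series mostly up to about 92 µM; nearly all actives have a fitted effect of over 25% in size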
Summary of the method: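 MDA-kb2 viability measured by CellTiter-Fluor fluorescence in the same wells as the luciferase signal; nilutamide 3.0uM final; 15-point compound titration; 16 hr at 37C.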

[2] = qHTS assay to identify small molecule agonists of the estrogen receptor beta (ER-beta) signaling pathway - cell viability counter screen (AID 1259380); also: nearly all actives have a fitted effect of over 30% in size; also: potency is read from the fitted curve at half-maximal effect
Summary of the method: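 Measured: luminescence from CellTiter-Glo after 30 min at room temperature, added to wells already read for the LiveBLAzer FRET reporter (2 hr substrate); ER-beta-UAS-bla HEK293T cells had 16 hr compound treatment at 37C, 5% CO2.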

[3] = qHTS assay to identify small molecule antagonists of the estrogen receptor beta (ER-beta) signaling pathway - cell viability counter screen (AID 1259382); also: series mostly up to about 92 µM; nearly all actives have a fitted effect of over 55% in size
Summary of the method: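 Readout: luminescence, CellTiter-Glo, same wells as bla assay. System: ER-beta-UAS-bla GripTite HEK293T, 2% charcoal-stripped FBS. Exposure: compounds plus 1nM 17-beta-estradiol, 16 hr, 37C.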

[4] = qHTS assay to identify small molecule agonists or antagonists of the thyroid stimulating hormone receptor (TSHR) signaling pathway - wild type cell line counter screen (AID 1259384; calls by dose curve)
Summary of the method: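 Wild-type HEK293 cells were plated 18 h at 37 C/5% CO2, pin-dosed with compound plus Ro20-1724 medium, held 30 min at room temperature, then given cAMP-d2 and anti-cAMP-cryptate; fluorescence was read after 1 h. Fifteen concentrations, triplicate.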

[5] = biological target: Thyrotropin receptor (Homo sapiens) (UniProt P16473); experiment: qHTS assay to identify small molecule antagonists of the thyroid stimulating hormone receptor (TSHR) signaling pathway (AID 1259385; calls by dose curve; also: nearly all actives have a fitted effect of over 20% in size)
Summary of the method: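 TSHR-HEK293 cells were plated and held 18 h at 37C/5% CO2, then given compound plus Ro20-1724 and stimulated with TSH at 1.5 ng/mL final. After 30 min at room temperature, cAMP was detected with cAMP-d2/anti-cAMP-cryptate (1 h) by fluorescence.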

[6] = qHTS assay to identify small molecule agonists of the estrogen receptor alpha (ER-alpha) signaling pathway in the presence of an antagonist - cell viability counter screen (AID 1259386);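 also: series mostly up to about 92 µM; cells exposed to compounds for 22 h at 37 °C before the viability read; nearly all actives have a fitted effect of over 30% in size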
Summary of the method: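 The test measures whether compounds kill ER-alpha reporter cells (VM7Luc4E2) under antagonist co-treatment (ICI-182,780, 10.0nM). Fluorescence from CellTiter-Fluor is read after a 22hr exposure.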

[7] = biological target: Progesterone receptor (Homo sapiens) (UniProt P06401); experiment: qHTS assay to identify small molecule agonists of the progesterone receptor (PR) signaling pathway (AID 1346784; calls by dose curve; also: nearly all actives have a fitted effect of over 30% in size; also: potency is read from the fitted curve at half-maximal effect)
Summary of the method: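 Agonist mode, quantitative HTS format in a HEK 293T line expressing a UAS-controlled beta-lactamase reporter; 16 hr compound exposure at 37C in 2% charcoal-stripped FBS, then LiveBLAzer B/G FRET fluorescence.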

[8] = biological target: Progesterone receptor (Homo sapiens) (UniProt P06401); experiment: qHTS assay to identify small molecule antagonists of the progesterone receptor (PR) signaling pathway (AID 1346795; active = well fitted inhibition curve with a large enough effect in the signal ratio in the repeat runs, not every such curve was filed as active; the % refers to the signal ratio)
Summary of the method: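 HEK293T PR-UAS-bla reporter cells in charcoal-stripped serum (2%) received compound after a 6 hr settling period, followed by R5020 agonist at 1 nM final; 16 hr incubation preceded the FRET substrate step and fluorescence measurement.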

[9] = qHTS assay to identify small molecule antagonists of the progesterone receptor (PR) signaling pathway - cell viability counter screen (AID 1346798); also: nearly all actives have a fitted effect of over 50% in size; also: potency is read from the fitted curve at half-maximal effect
Summary of the method: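 Same-well multiplex: after 16 hr at 37C with compound and R5020 stimulation, HEK293T cells carrying a UAS-bla reporter received LiveBLAzer substrate (2 hr RT), then CellTiter-Glo (30 min RT) for luminescent viability.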

[10] = qHTS assay to identify small molecule agonists of the TGF-beta/Smad signaling pathway - cell viability counter screen (AID 1346829); also: top concentration of the series differs between compounds; nearly all actives have a fitted effect of over 45% in size
Summary of the method: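 Cytotoxicity counter screen: CellTiter-Glo luminescence (30 min, room temperature) measured in the SBE-bla HEK 293T reporter wells after 5 hr compound treatment at 37 C and the 2 hr substrate step.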

[11] = qHTS assay to identify small molecule agonists of the TGF-beta/Smad signaling pathway (AID 1346859; active = well fitted activation curve with a large enough effect in the signal ratio in the repeat runs, not every such curve was filed as active; the % refers to the signal ratio; also: series mostly up to about 77 µM)
Summary of the method: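 Smad-responsive beta-lactamase reporter cells (HEK 293T) received compounds from DMSO stocks after overnight attachment, were incubated 5 hr, then treated 2 hr with FRET substrate before dual-emission fluorescence measurement (405 nm excitation).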

[12] = biological target: Thyrotropin-releasing hormone receptor (Homo sapiens) (UniProt P34981); experiment: qHTS assay to identify small molecule antagonists of the thyrotropin-releasing hormone receptor (TRHR) signaling pathway (AID 1346877; active = well fitted inhibition curve with a large enough effect in the repeat runs, not every such curve was filed as active; also: series mostly up to about 51 µM)
Summary of the method: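 Overnight-plated (18 h, 37 °C) HEK293 cells expressing TRHR were dye-loaded 2 h, treated with compound, then stimulated with TRH at 1 nM final. Fluorescence intensity was captured every second for 3 min.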

[13] = biological target: Thyrotropin-releasing hormone receptor (Homo sapiens) (UniProt P34981); experiment: qHTS assay to identify small molecule agonists of the thyrotropin-releasing hormone receptor (TRHR) signaling pathway (AID 1346891; calls by dose curve;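 also: HEK293 cells expressing TRHR with calcium dye readout; series mostly up to about 58 µM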)
Summary of the method: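 Agonist-mode calcium mobilisation screen: TRHR-transfected HEK293 cells cultured overnight (18 h), dye-loaded for 2 h at 37 °C, exposed to compounds, and monitored by fluorescence for 3 min.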

[14] = qHTS assay to identify small molecule agonists of the progesterone receptor (PR) signaling pathway - cell viability counter screen (AID 1346799; calls by dose curve; also: nearly all actives have a fitted effect of over 45% in size; also: potency is read from the fitted curve at half-maximal effect)
Summary of the method: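 Counter screen for cytotoxicity: compound-treated PR-UAS-bla HEK293T cells (16 hr, 37C, 5% CO2) were assayed with CellTiter-Glo, luminescence measured after 30 min at room temperature.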

[15] = qHTS assay to identify small molecule antagonists of the TGF-beta/Smad signaling pathway - cell viability counter screen (AID 1346824); also: nearly all actives have a fitted effect of over 50% in size
Summary of the method: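 SBE-bla HEK 293T cells were plated overnight at 37 C, then given compounds in DMSO plus TGF-beta1 (added as 0.25 ng/mL solution) for 5 hr. After the bla read, CellTiter-Glo was added to the same wells and luminescence read after 30 min at room temperature.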

[16] = biological target: Estrogen receptor (Homo sapiens) (UniProt P03372); experiment: qHTS assay to identify small molecule agonists of the estrogen receptor alpha (ER-alpha) signaling pathway in the presence of an antagonist (AID 1259383; calls by dose curve; also: top concentration of the series differs between compounds; nearly all actives have a fitted effect of over 15% in size)
Summary of the method: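 Quantitative HTS confirmation: compounds titrated at 15 concentrations onto estrogen-deprived VM7Luc4E2 cells carrying a four-ERE luciferase construct, with ICI-182,780 present at 10.0nM final. Signal is luminescence after 22hr exposure.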

[17] = biological target: Estrogen receptor beta (Homo sapiens) (UniProt Q92731); experiment: qHTS assay to identify small molecule antagonists of the estrogen receptor beta (ER-beta) signaling pathway (AID 1259378; active = well fitted inhibition curve with a large enough effect in the signal ratio in the repeat runs, not every such curve was filed as active; the % refers to the signal ratio)
Summary of the method: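 ER-beta-UAS-bla HEK293T (GripTite) cells in 2% charcoal-stripped FBS medium were preincubated 6 hr at 37C, dosed with compound, then stimulated with 1 nM E2 (final) for 16 hr; beta-lactamase reporter read by B/G FRET fluorescence after 2 hr substrate loading.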

[18] = biological target: Androgen receptor (Homo sapiens) (UniProt P10275); experiment: qHTS assay to identify small molecule agonists of the androgen receptor (AR) signaling pathway in the presence of an antagonist (AID 1259381; calls by dose curve; also: nearly all actives have a fitted effect of over 15% in size)
Summary of the method: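 Luminescent ONE-Glo read, 30min at room temperature, follows 16hr compound exposure (15 concentrations) of MDA-kb2 cells at 37C, 0% CO2, with nilutamide added at 3.0uM final.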

Chain of Thyrotropin receptor (Homo sapiens) (P16473 whole entry, looked up): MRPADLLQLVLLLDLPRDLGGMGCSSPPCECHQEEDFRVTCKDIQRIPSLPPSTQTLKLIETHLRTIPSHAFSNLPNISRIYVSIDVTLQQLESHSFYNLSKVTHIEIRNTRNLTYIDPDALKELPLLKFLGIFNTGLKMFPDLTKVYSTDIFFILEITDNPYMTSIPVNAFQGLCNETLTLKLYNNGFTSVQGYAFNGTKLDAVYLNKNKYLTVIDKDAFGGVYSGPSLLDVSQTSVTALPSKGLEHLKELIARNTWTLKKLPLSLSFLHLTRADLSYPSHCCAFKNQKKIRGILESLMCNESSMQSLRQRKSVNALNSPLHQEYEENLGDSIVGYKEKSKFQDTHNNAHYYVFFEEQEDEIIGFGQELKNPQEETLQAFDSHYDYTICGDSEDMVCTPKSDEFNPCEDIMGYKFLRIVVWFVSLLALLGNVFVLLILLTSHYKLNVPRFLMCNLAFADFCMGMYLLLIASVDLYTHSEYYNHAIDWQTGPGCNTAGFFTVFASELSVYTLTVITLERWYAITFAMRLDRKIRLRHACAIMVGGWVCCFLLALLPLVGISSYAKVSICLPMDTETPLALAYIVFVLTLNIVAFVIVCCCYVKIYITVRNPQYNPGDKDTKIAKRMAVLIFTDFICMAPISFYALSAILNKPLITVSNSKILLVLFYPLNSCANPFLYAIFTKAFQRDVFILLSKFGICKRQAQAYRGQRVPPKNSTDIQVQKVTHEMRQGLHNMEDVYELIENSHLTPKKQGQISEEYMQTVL
Chain of Estrogen receptor beta (Homo sapiens) (Q92731 whole entry, looked up): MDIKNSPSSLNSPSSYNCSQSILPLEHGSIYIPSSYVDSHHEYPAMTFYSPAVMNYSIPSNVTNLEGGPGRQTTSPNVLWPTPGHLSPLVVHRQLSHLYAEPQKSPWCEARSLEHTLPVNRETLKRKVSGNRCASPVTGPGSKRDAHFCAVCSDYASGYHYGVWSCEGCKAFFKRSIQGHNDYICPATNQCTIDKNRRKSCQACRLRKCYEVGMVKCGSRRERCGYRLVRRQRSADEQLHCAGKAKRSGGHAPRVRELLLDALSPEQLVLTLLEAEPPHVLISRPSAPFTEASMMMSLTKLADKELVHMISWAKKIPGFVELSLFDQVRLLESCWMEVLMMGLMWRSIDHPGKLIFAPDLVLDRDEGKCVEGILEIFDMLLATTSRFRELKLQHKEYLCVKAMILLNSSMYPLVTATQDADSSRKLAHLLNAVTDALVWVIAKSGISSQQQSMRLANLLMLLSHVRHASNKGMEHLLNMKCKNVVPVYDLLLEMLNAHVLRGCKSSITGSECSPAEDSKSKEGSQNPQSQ
Chain of Thyrotropin-releasing hormone receptor (Homo sapiens) (P34981 whole entry, looked up): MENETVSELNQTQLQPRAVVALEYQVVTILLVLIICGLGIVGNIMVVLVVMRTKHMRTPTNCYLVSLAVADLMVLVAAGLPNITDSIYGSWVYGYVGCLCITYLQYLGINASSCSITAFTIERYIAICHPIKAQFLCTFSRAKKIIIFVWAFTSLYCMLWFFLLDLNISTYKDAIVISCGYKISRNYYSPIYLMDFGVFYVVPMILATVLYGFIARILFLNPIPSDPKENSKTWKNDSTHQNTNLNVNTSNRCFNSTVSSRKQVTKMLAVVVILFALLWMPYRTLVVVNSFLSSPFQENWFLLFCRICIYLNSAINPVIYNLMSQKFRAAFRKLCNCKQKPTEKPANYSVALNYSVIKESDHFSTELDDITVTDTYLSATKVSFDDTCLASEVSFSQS
Chain of Estrogen receptor (Homo sapiens) (P03372 whole entry, looked up): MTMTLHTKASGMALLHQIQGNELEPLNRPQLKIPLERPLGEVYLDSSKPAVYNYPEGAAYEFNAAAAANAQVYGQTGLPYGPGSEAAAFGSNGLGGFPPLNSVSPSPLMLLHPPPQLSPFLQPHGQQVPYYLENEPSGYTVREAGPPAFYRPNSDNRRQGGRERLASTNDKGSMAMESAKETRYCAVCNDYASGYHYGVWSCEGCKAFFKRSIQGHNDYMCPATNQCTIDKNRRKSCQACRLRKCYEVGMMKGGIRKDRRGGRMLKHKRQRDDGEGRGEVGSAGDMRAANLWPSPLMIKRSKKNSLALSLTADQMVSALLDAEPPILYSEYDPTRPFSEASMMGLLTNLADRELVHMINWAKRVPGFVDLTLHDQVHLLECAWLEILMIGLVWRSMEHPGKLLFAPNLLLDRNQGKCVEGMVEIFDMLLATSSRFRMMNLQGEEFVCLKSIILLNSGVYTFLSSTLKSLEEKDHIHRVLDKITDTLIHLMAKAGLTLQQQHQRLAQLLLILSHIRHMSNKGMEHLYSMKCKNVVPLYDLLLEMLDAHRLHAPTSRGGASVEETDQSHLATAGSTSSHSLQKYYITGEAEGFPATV
Chain of Progesterone receptor (Homo sapiens) (P06401 whole entry, looked up): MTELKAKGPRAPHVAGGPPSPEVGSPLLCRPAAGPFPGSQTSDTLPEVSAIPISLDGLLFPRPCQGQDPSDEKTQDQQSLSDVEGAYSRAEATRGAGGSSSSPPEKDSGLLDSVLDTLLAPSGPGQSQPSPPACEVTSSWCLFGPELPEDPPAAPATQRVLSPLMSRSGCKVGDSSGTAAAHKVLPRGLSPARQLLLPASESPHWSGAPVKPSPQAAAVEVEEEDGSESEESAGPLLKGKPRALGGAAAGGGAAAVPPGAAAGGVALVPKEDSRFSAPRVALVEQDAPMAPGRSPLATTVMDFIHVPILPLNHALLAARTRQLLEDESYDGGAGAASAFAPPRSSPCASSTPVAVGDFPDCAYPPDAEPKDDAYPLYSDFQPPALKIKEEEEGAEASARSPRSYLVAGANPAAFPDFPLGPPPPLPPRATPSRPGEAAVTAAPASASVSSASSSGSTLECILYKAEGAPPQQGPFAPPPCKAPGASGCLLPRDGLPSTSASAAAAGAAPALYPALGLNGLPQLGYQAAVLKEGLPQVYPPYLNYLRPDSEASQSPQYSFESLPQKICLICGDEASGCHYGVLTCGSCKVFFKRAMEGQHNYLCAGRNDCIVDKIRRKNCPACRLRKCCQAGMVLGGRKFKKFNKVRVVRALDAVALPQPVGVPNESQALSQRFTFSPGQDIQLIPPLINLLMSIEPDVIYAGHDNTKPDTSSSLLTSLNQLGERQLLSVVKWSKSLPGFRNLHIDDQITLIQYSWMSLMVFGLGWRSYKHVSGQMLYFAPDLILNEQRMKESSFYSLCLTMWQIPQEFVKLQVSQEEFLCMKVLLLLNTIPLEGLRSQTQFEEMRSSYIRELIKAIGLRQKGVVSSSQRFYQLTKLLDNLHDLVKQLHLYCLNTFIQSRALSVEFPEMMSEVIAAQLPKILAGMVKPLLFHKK
Chain of Androgen receptor (Homo sapiens) (P10275 whole entry, looked up): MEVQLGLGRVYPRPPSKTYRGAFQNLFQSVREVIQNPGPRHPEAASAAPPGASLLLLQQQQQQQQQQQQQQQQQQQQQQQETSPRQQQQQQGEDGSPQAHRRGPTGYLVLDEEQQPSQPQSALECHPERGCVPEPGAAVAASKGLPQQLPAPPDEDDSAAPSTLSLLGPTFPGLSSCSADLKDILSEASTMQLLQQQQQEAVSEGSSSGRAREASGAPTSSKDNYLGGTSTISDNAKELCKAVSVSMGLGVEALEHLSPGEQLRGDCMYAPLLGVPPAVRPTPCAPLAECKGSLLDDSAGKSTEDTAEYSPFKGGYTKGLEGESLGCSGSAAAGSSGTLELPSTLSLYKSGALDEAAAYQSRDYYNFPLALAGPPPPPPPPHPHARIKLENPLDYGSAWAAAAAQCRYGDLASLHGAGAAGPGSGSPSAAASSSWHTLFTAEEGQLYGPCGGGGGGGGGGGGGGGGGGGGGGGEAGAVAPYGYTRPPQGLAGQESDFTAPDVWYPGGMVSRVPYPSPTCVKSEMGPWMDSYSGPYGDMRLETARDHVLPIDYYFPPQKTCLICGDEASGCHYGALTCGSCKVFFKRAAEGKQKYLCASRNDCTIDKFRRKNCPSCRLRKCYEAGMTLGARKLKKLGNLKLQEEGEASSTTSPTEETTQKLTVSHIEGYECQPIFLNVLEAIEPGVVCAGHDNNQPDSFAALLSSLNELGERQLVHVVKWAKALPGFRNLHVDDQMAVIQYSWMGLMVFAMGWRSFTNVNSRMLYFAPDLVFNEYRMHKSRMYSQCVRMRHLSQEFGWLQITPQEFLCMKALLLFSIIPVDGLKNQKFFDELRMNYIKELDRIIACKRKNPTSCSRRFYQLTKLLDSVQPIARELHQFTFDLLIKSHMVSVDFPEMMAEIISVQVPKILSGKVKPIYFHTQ

Structure (SMILES)	Potency [1]	Potency [2]	Potency [3]	outcome [4]	Potency [5]	outcome [6]	Potency [7]	Potency [8]	Potency [9]	outcome [10]	outcome [11]	outcome [12]	outcome [13]	Potency [14]	outcome [15]	Potency [16]	Potency [17]	Potency [18]
CCC(=O)c1cccc(Cl)c1	inactive	inactive	inactive	inactive	inactive	inactive	1.97 µM (active)	inactive	inactive	inactive	inactive	inactive	inactive					
OCCCCCCO	inactive	55.1 µM (active)				inactive			61.9 µM (active)	inactive	inactive	inactive	inactive	19.6 µM (active)	inactive			
CC(=O)c1ccc(C)cc1	inactive	inactive	inactive	inactive	inactive	inactive	inactive	inactive	inactive	inactive	inactive	inactive	inactive	inactive	inactive	inactive		
C=C(C)[C@@H]1CCC2=CC(=O)C[C@@H](C)[C@]2(C)C1	inactive	inactive	inactive	inactive	inactive	inactive	inactive			inactive	inactive			inactive	inactive	inactive	inactive	
CCCCCOC(=O)Nc1nc(=O)n([C@@H]2O[C@H](C)[C@@H](O)[C@H]2O)cc1F	inactive	inactive	inactive	inactive	inactive	inactive	inactive	inactive	inactive	inactive	inactive			inactive		inactive	inactive	
COC(=O)CCCCCCCCC(=O)OC	inactive	inactive	inactive	inactive	inactive	inactive	inactive	inactive	inactive	inactive	inactive	inactive	inactive	inactive	inactive			
COC(=O)C1=C(C)NC(C)=C(C(=O)OCC(C)=O)C1c1ccccc1[N+](=O)[O-] (configuration not stated)	inactive	inactive	inactive	inactive		inactive	inactive	inactive	inactive	inactive	inactive	inactive	inactive		inactive	inactive		
NCCN1CCNC1=O	inactive	inactive	inactive	inactive	inactive	inactive	inactive	inactive	inactive	inactive	inactive			inactive				
CN1[C@@H]2CC[C@H]1CC(NC(=O)n1c(=O)[nH]c3ccccc31)C2 (some centres not stated)		inactive	inactive			inactive	inactive	inactive	inactive	inactive	inactive	inactive	inactive	inactive	inactive	inactive	inactive	inactive
CCn1c(=O)c2c(nc(/C=C/c3ccc(OC)c(OC)c3)n2C)n(CC)c1=O	inactive		inactive			inactive	inactive	inactive		inactive	inactive	inactive	inactive		inactive			
